PubChem BioAssay (EPA / NIEHS)
Active and inactive are the calls of the source. The calls were made as follows: active = hit-call score of the fitted dose curve at least 0.9, where 1 is the maximum; inactive = score below 0.9.

Legend:
Settings in all cases: mRNA level, 48 h; actives raise or lower the signal
[1] = read-out: Tumor necrosis factor receptor superfamily member 6 (Homo sapiens) (UniProt P25445); assay: LTEA_HepaRG_FAS: Life Technologies and Expression Analysis (LTEA) Assay for Fas cell surface death receptor (FAS) using HepaRG (AID 2283447)
How it was run: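 Differentiated HepaRG cells in serum-free induction medium were exposed 48 h to 8 half-log concentrations up to 100 uM in 0.5% DMSO, in duplicate. FAS mRNA was measured by qRT-PCR normalised to ACTB, GAPDH and POLR2A; bidirectional fit versus DMSO.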

[2] = read-out: Fatty acid synthase (Homo sapiens) (UniProt P49327); assay: LTEA_HepaRG_FASN: Life Technologies and Expression Analysis (LTEA) Assay for Fatty Acid Synthase (FASN) using HepaRG (AID 2283448)
How it was run: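 FASN transcript measured by TaqMan qRT-PCR, normalised to three housekeeping genes, after 48 h chemical exposure of HepaRG cells. Eight-point half-log series from 100 uM in 0.5% DMSO, duplicates; gain or loss fitted against vehicle.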

[3] = read-out: Cyclin D2 (CCND2), CCND2 (gene 894); assay: LTEA_HepaRG_CCND2: Life Technologies and Expression Analysis (LTEA) Assay for Cyclin D2 (CCND2) using HepaRG (AID 2283449);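 also: CCND2 transcript measured by TaqMan qRT-PCR and normalised to three housekeeping genes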
How it was run: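 HepaRG, 48 h dosing, 8-pt half-log curve from 100 uM, 0.5% DMSO; duplicate wells. Readout: CCND2 transcript by microfluidic qRT-PCR, housekeeping-normalised; bidirectional fit vs DMSO baseline.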

[4] = read-out: Cyclin Dependent Kinase Inhibitor 1A (CDKN1A), CDKN1A (gene 1026); assay: LTEA_HepaRG_CDKN1A: Life Technologies and Expression Analysis (LTEA) Assay for Cyclin Dependent Kinase Inhibitor 1A (CDKN1A) using HepaRG (AID 2283450)
How it was run: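 Differentiated HepaRG cells in serum-free induction medium, exposed 48 h in duplicate to eight half-log concentrations up to 100 uM in 0.5% DMSO. mRNA measured by TaqMan qRT-PCR, normalized to ACTB, GAPDH, POLR2A; bidirectional fit versus DMSO.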

Measured: outcome

Sequence of Fatty acid synthase (Homo sapiens) (P49327 whole entry, looked up): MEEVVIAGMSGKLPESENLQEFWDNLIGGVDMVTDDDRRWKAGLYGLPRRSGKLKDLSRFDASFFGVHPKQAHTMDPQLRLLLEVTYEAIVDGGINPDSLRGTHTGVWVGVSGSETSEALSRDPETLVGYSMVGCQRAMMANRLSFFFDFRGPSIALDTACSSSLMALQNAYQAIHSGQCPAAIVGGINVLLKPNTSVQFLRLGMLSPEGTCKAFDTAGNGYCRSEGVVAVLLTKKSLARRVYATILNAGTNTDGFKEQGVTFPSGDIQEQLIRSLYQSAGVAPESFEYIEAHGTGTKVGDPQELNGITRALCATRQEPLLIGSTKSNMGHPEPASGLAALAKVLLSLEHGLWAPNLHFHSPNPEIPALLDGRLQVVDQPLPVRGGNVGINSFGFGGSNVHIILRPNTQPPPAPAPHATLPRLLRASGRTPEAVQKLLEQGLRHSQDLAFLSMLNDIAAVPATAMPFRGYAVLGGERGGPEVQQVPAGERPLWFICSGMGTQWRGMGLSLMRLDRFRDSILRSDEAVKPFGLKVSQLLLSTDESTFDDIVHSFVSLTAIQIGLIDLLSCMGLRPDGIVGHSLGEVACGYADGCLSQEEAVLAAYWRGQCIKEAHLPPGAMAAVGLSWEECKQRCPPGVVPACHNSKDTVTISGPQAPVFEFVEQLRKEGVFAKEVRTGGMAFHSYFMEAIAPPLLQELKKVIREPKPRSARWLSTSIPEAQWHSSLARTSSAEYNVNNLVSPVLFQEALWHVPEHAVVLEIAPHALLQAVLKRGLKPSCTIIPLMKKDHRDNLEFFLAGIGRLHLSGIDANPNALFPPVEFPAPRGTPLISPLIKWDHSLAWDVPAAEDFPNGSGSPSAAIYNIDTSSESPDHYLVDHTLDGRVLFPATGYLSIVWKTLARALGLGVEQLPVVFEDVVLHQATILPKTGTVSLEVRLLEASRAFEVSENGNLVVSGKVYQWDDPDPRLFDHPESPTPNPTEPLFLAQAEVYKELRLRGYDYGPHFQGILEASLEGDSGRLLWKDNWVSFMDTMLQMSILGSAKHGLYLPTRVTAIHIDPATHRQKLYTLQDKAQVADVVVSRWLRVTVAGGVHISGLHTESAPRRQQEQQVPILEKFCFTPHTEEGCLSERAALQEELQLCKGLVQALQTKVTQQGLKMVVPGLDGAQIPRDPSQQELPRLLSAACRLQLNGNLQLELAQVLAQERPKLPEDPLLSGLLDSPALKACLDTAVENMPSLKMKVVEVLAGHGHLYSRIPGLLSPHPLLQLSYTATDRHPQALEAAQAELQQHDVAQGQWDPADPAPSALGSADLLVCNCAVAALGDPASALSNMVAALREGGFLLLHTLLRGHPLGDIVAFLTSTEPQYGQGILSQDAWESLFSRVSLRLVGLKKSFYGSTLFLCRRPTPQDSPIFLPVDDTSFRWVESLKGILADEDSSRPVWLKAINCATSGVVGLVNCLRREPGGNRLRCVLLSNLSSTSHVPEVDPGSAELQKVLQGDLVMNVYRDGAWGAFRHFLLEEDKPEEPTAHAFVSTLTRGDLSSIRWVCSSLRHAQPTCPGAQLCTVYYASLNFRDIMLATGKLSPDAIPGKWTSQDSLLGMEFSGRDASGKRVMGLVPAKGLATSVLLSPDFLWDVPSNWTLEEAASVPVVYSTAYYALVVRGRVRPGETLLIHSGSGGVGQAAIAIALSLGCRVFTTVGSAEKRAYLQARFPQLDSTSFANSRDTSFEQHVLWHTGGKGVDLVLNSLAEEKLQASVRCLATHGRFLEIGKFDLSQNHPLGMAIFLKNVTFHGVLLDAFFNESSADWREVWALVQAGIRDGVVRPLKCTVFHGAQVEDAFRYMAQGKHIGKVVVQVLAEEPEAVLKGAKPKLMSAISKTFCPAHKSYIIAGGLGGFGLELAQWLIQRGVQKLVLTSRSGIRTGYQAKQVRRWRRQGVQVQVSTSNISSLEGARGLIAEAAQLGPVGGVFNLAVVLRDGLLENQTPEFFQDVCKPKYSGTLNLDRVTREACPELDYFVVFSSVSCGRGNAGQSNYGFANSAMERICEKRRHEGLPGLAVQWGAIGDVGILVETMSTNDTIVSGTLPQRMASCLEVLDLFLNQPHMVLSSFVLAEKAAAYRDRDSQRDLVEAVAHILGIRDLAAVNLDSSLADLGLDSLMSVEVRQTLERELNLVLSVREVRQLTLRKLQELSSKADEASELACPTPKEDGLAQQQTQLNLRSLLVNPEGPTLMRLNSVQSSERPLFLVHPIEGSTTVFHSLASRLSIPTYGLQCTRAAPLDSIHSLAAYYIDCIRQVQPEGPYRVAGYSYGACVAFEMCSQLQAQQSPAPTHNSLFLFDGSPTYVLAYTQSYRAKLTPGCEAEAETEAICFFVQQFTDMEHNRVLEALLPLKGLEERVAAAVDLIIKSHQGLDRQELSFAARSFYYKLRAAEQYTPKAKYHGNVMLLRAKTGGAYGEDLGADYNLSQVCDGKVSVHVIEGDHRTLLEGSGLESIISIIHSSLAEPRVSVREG

CC(=O)O
inactive: [1] | [2] | [3] | [4]

CC(C)(C)c1ccccc1
inactive: [1] | [2] | [3] | [4]

Cc1cn([C@H]2C=C[C@@H](CO)O2)c(=O)[nH]c1=O
inactive: [1] | [3] | [4]

C/C=C/c1ccc(OC)cc1
inactive: [1] | [2] | [4]

CCCCC(CC)COC(=O)CCCCCCCC(=O)OCC(CC)CCCC (configuration not stated)
inactive: [1] | [2] | [3] | [4]

Cc1ccc(C(C)(C)C)c(O)c1
inactive: [1] | [2] | [4]

O=NO
inactive: [1] | [2] | [4]

O=C(O)c1cccnc1
inactive: [1] | [2] | [4]
